# Assay results from PubChem BioAssay (NCATS).
# Values without a mark were called inactive. Records with an inconclusive call do not appear. A call without a number means that no potency is given here. Activity calls are given as the source filed them. Unless noted, the call rests on the fitted dose curve; in most records, active means well fitted curve in the direction sought with a large enough effect; inconclusive means small, poorly fitted or top-dose-only effect, or another doubt; inactive means no such curve, though single readings can be large; an effect the other way counts as inactive or inconclusive.
# Legend:
# [1] = qHTS for Inhibitors of Plasmodium falciparum (HB3) proliferation (AID 504318); further: nearly all actives have a fitted effect of over 60% in size; further: potency means the concentration at half of the fitted maximal effect
# How it was run: (§1)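 Erythrocytes infected with P. falciparum line (0.3% parasitemia, 2.5% hematocrit final) incubated with compounds 72 h at 37 °C, 5% CO2; SYBR Green lysis buffer added, fluorescence read next day. Normalized to 0.29 uM artemisinin and DMSO.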
# [2] = target: Atrial natriuretic peptide receptor 1 (Homo sapiens) (UniProt P16066); assay: Natriuretic polypeptide receptor (hNpr1) antagonism - Pilot CMLD screen (AID 1347052; calls by dose curve;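 further: cGMP level read as GloSensor luciferase luminescence after agonist stimulation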; further: potency means the concentration at half of the fitted maximal effect;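 on activity change, negative = inhibition: HEK293 cells with hNpr1 stimulated by hNppA peptide at 0.1 nM; series mostly up to about 9.2 µM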)
# [3] = qHTS for Inhibitors of Plasmodium falciparum (7G8) proliferation (AID 504316); further: nearly all actives have a fitted effect of over 65% in size; further: potency means the concentration at half of the fitted maximal effect; on activity change, negative = inhibition: series mostly up to about 6.7 µM
# How it was run: as §1
# [4] = qHTS for Inhibitors of Plasmodium falciparum (CP250) proliferation (AID 504320); further: potency means the concentration at half of the fitted maximal effect
# How it was run: as §1
# [5] = target: Cytochrome P450 2C9 (Homo sapiens) (UniProt P11712); assay: qHTS Assay for Inhibitors and Substrates of Cytochrome P450 2C9 (AID 883); further: nearly all actives have a fitted effect of over 60% in size
# How it was run: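 Signal: luciferase luminescence reporting luciferin produced by CYP2C9. Conditions: 10nM enzyme, Luciferin-H 100uM at KM, 25mM KPO4, 37C, 60 min NADPH-driven reaction. Reference: 57uM sulphaphenazole as 100% inhibition.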
# [6] = target: Cytochrome P450 3A4 (Homo sapiens) (UniProt P08684); assay: qHTS Assay for Inhibitors and Substrates of Cytochrome P450 3A4 (AID 884); further: nearly all actives have a fitted effect of over 50% in size; further: potency means the concentration at half of the fitted maximal effect; on activity change, negative = inhibition: series mostly up to about 57 µM
# How it was run: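 20 nM human CYP3A4 with 25 uM Luciferin-PPXE (at KM) in 200 mM KPO4, preincubated 10 min with compound; NADPH regeneration started a 60 min RT reaction. Luciferin detected by luminescence, normalized to 57 uM ketoconazole as full inhibition.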
# [7] = target: Cytochrome P450 3A4 (Homo sapiens) (UniProt P08684); assay: qHTS Assay for Activators of Cytochrome P450 3A4 (AID 885); further: nearly all actives have a fitted effect of over 65% in size
# How it was run: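 Signal was normalized against complete inhibition by 57 uM ketoconazole. The reaction used 20nM CYP3A4 with 25uM Luciferin-PPXE, 10-min compound preincubation and a 60-min NADPH-supported step at RT.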
# [8] = target: Cytochrome P450 2D6 (Homo sapiens) (UniProt P10635); assay: qHTS Assay for Inhibitors and Substrates of Cytochrome P450 2D6 (AID 891);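 further: luciferin methyl ether substrate demethylated by CYP2D6 with NADPH regeneration; nearly all actives have a fitted effect of over 60% in size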
# How it was run: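 Human CYP2D6 (5 nM) with 30 uM Luciferin-ME EGE (at Km) in 100 mM KPO4, compound preincubated 10 min, then NADPH regeneration system for 60 min at room temperature. Luciferin read by luminescence; normalized to 1.43 uM quinidine.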
# [9] = target: Cytochrome P450 2C19 (Homo sapiens) (UniProt P33261); assay: qHTS Assay for Inhibitors and Substrates of Cytochrome P450 2C19 (AID 899); further: nearly all actives have a fitted effect of over 60% in size
# How it was run: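 Signal comes from luciferase acting on luciferin released by CYP2C19-mediated hydroxylation of Luciferin-H EGE, 10uM (KM). Assay mix: 5nM enzyme, 50mM KPO4; 60 min at 37C with NADPH regeneration. Data normalized against 57uM ketoconazole.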
# Cytochrome P450 3A4 (Homo sapiens), sequence (P08684 whole entry, looked up): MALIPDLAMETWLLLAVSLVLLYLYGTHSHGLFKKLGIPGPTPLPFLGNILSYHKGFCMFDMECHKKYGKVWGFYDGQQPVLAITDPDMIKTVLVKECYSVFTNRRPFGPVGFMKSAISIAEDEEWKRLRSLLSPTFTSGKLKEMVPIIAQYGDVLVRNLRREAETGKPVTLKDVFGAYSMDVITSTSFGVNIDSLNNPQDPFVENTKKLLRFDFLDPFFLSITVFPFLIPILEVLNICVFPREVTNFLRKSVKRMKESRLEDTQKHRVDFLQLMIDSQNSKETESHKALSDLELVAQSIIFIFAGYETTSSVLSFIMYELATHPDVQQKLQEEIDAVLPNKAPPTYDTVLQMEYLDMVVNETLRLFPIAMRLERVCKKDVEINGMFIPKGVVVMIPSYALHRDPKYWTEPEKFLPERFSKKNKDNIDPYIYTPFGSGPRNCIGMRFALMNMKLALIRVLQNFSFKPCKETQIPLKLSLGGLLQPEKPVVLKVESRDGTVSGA
# Atrial natriuretic peptide receptor 1 (Homo sapiens), sequence (P16066 whole entry, looked up): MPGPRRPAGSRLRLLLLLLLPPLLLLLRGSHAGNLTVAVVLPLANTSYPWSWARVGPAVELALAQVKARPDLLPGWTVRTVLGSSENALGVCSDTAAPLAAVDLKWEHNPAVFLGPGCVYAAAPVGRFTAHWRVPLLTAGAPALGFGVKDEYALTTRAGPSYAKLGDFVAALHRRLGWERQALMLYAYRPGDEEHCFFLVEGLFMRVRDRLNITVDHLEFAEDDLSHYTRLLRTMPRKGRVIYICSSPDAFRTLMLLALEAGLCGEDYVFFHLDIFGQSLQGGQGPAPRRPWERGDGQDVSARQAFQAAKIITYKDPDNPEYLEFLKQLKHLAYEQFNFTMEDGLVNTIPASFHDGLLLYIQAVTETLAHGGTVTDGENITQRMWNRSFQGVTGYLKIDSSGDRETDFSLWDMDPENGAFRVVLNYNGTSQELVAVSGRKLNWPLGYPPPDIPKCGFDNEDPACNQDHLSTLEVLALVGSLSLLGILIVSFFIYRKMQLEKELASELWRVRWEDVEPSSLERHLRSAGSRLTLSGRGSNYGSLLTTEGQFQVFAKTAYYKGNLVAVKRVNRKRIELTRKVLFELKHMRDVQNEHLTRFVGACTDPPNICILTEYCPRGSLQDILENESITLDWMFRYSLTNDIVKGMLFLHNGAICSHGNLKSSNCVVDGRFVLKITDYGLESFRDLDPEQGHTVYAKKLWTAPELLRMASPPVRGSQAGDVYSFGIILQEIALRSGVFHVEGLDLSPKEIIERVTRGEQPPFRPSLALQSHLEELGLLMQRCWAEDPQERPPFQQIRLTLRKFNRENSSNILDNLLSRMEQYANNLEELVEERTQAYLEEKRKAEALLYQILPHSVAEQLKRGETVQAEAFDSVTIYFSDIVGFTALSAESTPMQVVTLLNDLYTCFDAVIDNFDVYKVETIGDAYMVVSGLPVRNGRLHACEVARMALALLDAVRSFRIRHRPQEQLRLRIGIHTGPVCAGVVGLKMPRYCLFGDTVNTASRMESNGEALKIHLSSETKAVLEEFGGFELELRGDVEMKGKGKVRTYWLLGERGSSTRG
# Cytochrome P450 2C19 (Homo sapiens), sequence (P33261 whole entry, looked up): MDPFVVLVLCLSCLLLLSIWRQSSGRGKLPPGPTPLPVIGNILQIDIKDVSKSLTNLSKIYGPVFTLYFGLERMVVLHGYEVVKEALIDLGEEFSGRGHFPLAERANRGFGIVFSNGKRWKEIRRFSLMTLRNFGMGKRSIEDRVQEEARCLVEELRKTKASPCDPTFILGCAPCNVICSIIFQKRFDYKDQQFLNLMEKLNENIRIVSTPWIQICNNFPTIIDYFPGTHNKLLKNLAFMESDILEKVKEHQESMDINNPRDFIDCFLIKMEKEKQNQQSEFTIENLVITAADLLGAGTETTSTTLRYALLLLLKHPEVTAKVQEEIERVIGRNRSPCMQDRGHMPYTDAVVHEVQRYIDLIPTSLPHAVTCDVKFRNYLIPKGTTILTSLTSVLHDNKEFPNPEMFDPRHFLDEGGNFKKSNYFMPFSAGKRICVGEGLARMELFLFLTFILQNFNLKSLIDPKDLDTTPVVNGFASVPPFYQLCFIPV
# Cytochrome P450 2C9 (Homo sapiens), sequence (P11712 whole entry, looked up): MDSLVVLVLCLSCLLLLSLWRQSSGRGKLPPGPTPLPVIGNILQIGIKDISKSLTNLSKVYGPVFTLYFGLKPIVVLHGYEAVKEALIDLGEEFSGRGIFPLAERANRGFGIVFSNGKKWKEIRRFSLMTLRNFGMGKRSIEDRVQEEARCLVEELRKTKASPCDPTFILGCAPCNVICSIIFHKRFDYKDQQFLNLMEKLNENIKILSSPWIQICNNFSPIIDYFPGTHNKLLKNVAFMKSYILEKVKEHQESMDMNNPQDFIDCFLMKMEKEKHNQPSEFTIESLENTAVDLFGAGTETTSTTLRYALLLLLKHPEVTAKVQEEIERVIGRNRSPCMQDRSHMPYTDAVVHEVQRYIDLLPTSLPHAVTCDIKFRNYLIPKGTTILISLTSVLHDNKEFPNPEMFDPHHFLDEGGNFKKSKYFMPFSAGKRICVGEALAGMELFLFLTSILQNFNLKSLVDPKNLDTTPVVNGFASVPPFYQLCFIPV
# Cytochrome P450 2D6 (Homo sapiens), sequence (P10635 whole entry, looked up): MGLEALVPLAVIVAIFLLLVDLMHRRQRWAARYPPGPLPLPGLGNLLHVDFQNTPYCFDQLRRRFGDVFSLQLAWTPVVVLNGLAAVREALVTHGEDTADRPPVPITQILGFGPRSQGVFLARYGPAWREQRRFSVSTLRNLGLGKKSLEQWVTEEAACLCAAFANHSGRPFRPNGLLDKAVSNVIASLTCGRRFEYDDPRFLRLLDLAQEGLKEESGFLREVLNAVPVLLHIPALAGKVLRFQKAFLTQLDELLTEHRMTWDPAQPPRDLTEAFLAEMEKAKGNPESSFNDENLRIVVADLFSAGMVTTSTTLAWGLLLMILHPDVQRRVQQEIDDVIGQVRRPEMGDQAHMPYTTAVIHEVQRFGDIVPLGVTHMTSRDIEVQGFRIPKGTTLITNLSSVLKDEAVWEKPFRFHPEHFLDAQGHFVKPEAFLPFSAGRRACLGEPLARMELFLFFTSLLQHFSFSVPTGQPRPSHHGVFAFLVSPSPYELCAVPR
smiles,measurement,setting,value
COc1ccc(O[C@H]2C=C[C@@H](c3ccccc3)O[C@H]2CON=C(C)CCN2CCCc3nc(C)c(C)cc32)cc1,Potency,[1],3.29 µM (active)
same,Potency,[2],inactive
C=C[C@@H](C)[C@](C)(O)c1ccccc1,Potency,[3],1.51 µM (active)
same,Potency,[4],inactive
same,Potency,[2],inactive
COC(=O)C1=C(C)N(Cc2ccccc2)C(=NCc2ccc3c(c2)OCO3)NC1CCc1ccccc1 (centres undefined),Potency,[3],inactive
same,Potency,[4],inactive
same,Potency,[2],inactive
COC(=O)C1=C(C)N(Cc2ccccc2)C(=NCC(C)C)NC1c1cccc(F)c1 (centres undefined),Potency,[1],inactive
same,Potency,[2],inactive
COC(=O)C12C[C@@H](C)C3C(C)C(c4ccccc4C31)N2C(=O)C(F)(F)F (some centres undefined),Potency,[3],inactive
same,Potency,[4],inactive
same,Potency,[2],inactive
CCc1cc2c(nc1CC)CCN(CCC(C)=NO[C@H](C)c1cn([C@H](CO)Cc3ccccc3)nn1)C2,Potency,[3],1.51 µM (active)
same,Potency,[4],inactive
same,Potency,[2],inactive
COC(=O)C1=C(C)N(CC2CC2)C(N(C)Cc2ccc(OC)cc2)=NC1c1ccccc1 (centres undefined),Potency,[1],inactive
same,Potency,[2],inactive
CC(C)(C)Nc1oc(-c2ccccc2)nc1C=Cc1ccccc1,Potency,[1],1.69 µM (active)
same,Potency,[2],inactive
COC(=O)C1=C(C)N(Cc2ccccc2)C(=NCC2CC2)NC1c1ccc(Br)cc1 (centres undefined),Potency,[1],inactive
same,Potency,[2],inactive
CCc1cc2c(nc1CC)CCN(CCC(C)=NO[C@@H](C)c1cn([C@H](CO)Cc3ccccc3)nn1)C2,Potency,[3],1.69 µM (active)
same,Potency,[4],inactive
same,Potency,[2],inactive
CCN1C(=NCc2ccc3c(c2)OCO3)NC(c2ccccc2)C(C(=O)OC)=C1C (centres undefined),Potency,[1],inactive
same,Potency,[2],inactive
COC1=C(C(=O)c2ccccc2)C(=O)[C@@]2(CC=C(C)C)C[C@@H]([S+](=O)([O-])c3ccccc3)C(C)(C)[C@@]1(CC=C(C)C)C2=O,Potency,[1],1.9 µM (active)
same,Potency,[2],inactive
CC(C)=CCC1(CC=C(C)C)C(=O)C(C(=O)c2ccccc2)=C2OC(C)(C)CCC2(CC=C(C)C)C1=O (centres undefined),"activity change, negative = inhibition",[5],-24.2% [at 11.4 µM]
same,Potency,[6],3.98 µM (active)
same,"activity change, positive = activation",[7],-69.3% [at 11.4 µM]
same,"activity change, negative = inhibition",[8],20.1% [at 11.4 µM]
same,"activity, negative = inhibition",[9],-5.29% [at 11.4 µM]
same,Potency,[3],1.69 µM (active)
same,Potency,[2],inactive
CCN1C(=NCCc2ccccn2)NC(c2cccs2)C(C(=O)OC)=C1C (centres undefined),Potency,[1],inactive
same,Potency,[2],inactive
C=CC[C@](C)(O)c1ccccc1,Potency,[3],1.51 µM (active)
same,Potency,[4],inactive
same,Potency,[2],inactive
COc1ccc([C@]23Cc4cc(C#N)ccc4[C@H](O2)c2c(cc(C)n(Cc4ccccc4)c2=O)O3)cc1,Potency,[3],1.69 µM (active)
same,Potency,[4],inactive
same,Potency,[2],inactive
COc1cccc([C@@H]2[C@H](C)C[C@H]3CC(=O)N4[C@H](CC(=O)N32)C[C@@H](C)[C@@H]4c2cccc(OC)c2)c1,Potency,[3],1.51 µM (active)
same,Potency,[4],inactive
same,Potency,[2],inactive
C=COC[C@H]1CN2[C@H](c3ccc(Br)cc3)[C@H](C)CC[C@H]2C(=O)O1,Potency,[3],inactive
same,Potency,[4],1.9 µM (active)
same,Potency,[2],inactive
CC(C)=CCN1C(=O)[C@@]2(CC(C)=CC[C@@H](COc3ccccc3)O2)c2ccccc21,Potency,[3],2.69 µM (active)
same,Potency,[4],inactive
same,Potency,[2],inactive
COC(=O)C1=C(C(=O)OC)[C@@H]2N(C)c3ccccc3[C@@]23C[C@@H](CO)N(C(=O)NC2CCCC2)C3=N1,Potency,[1],1.9 µM (active)
same,Potency,[2],inactive
CC(Nc1oc(-c2ccccc2)nc1-c1cccc2ccccc12)c1ccccc1 (centres undefined),Potency,[1],inactive
same,Potency,[4],inactive
same,Potency,[2],inactive
COC(=O)C1=C(C)N(Cc2ccccc2)C(=O)NC1CCc1ccccc1 (centres undefined),Potency,[1],inactive
same,Potency,[4],inactive
same,Potency,[2],inactive
O=C1Nc2ccccc2[C@@]12O[C@H](COc1ccccc1)CC1=C2CCC1,Potency,[4],inactive
same,Potency,[2],inactive
CC(C)(C)OC(=O)C1=NOC2(C=CC(=O)C=C2)C1,"activity change, negative = inhibition",[5],-5.68% [at 11.4 µM]
same,"activity change, negative = inhibition",[6],-24.2% [at 11.4 µM]
same,"activity change, negative = inhibition",[8],-10.1% [at 11.4 µM]
same,"activity, negative = inhibition",[9],0.0773% [at 11.4 µM]
same,Potency,[1],inactive
same,Potency,[4],inactive
same,Potency,[2],0.376 µM (active)
CCN1C(=S)NC(c2cccs2)C(C(=O)OC)=C1C (centres undefined),Potency,[1],inactive
same,Potency,[4],inactive
same,Potency,[2],inactive
COc1ccc(O[C@H]2C=C[C@@H](c3ccccc3)O[C@H]2COC(=O)CCC(C)=NOCC[C@@H]2C=C[C@H](OC(C)=O)[C@@H](COC(C)=O)O2)cc1,Potency,[1],inactive
same,Potency,[4],inactive
same,Potency,[2],inactive
C[C@@H]1CC[C@H]2C(=O)N(Cc3ccc(Cl)cc3)C[C@@H](O)CN2[C@@H]1c1ccc(Br)cc1,Potency,[1],inactive
same,Potency,[4],inactive
same,Potency,[2],inactive
COc1cccc([C@H]2Oc3ccc(OC)cc3C(=NO[C@H](C)c3cn([C@H](CO)Cc4ccccc4)nn3)[C@H]2O)c1,Potency,[1],inactive
same,Potency,[4],inactive
same,Potency,[2],inactive
COc1ccc([C@]23Cc4ccccc4[C@H](O2)C2=C(CC(C)(C)CC2=O)O3)cc1,Potency,[4],inactive
same,Potency,[2],inactive
CCN1C(=NCc2ccccc2)NC(c2cccc(C(F)(F)F)c2)C(C(=O)OC)=C1C (centres undefined),Potency,[1],inactive
same,Potency,[4],inactive
same,Potency,[2],inactive
COC(=O)c1ccc(CN2C(=O)[C@]3(OCCC=C[C@@H]3C)c3ccccc32)cc1,Potency,[1],inactive
same,Potency,[4],inactive
same,Potency,[2],inactive
COC(=O)N1C2CC(=O)O[C@H]3c4cc5c(cc4[C@]1(C)[C@@]3(Br)c1ccccc12)OCO5,Potency,[4],1.51 µM (active)
same,Potency,[2],inactive
COc1ccc2c(c1)[C@@]1(OCCC=C[C@@H]1C)C(=O)N2Cc1ccccc1C(F)(F)F,Potency,[4],inactive
same,Potency,[2],inactive
